# SW480 rereplic: inducers of DNA re-replication in SW480 colon cancer cells; AID 624297; 340,000 tested, 1.8% active; SW480 DNA re-replication, Hoechst DNA content imaging, 48 h; Potency, µM (series often up to 46.1 µM), without a hit: at the highest dose re-replication activation, hits mostly activators; note: % of control where 0% means no effect; nearly all actives have a fitted effect of over 55% in size
#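 Cells (250 per well) received 23 nL compound or DMSO by pin tool and were kept 48 hr at 37 C, 5% CO2. Nuclei were then stained with Hoechst for 40 min and scanned for DNA content.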
# KB-3-1 cytotox: kills parental KB-3-1 adenocarcinoma cells | KB-3-1 viability, CellTiter-Glo ATP luminescence, 72 h | Potency, µM (doses to about 46.1 µM), hits mostly cytotoxic | 400,000 tested, 1.4% active; note: % is set by controls: 0 for no effect and ±100 for the full control effect; nearly all actives have a fitted effect of over 60% in size
#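 Cells are dispensed, compounds pinned in, plates held at 37 °C for 72 h, then CellTiter-Glo is added and luminescence read after 10 minutes. Cell line: parental KB-3-1 in phenol-red-free DMEM, 10% FBS.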
# MCF10A rerep: induces DNA re-replication in MCF 10a normal breast cells; MCF 10A DNA re-replication, Hoechst nuclear intensity, 48 h; Potency, µM (series often up to 46.1 µM), without a hit: at the highest dose activity, positive = re-replication, actives largely listed as activators; 350,000 tested, 2.9% active; AID 624296; note: % of control where 0% means no effect; nearly all actives have a fitted effect of over 50% in size
# HT1080 IDH1KD tx: toxicity to HT-1080 IDH1 knockdown cells (counter line). 360,000 tested, 2% active. HT-1080 IDH1 knockdown viability, ATP luminescence, 48 h. Potency, µM (doses to about 46.1 µM), without a hit: at the top dose activity, negative = toxicity, usual class: cytotoxic;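 note: 0% = DMSO wells and -100% = cell-free medium wells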
#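 % activity derives from luminescence (CellTiter-Glo), normalised to DMSO and no-cell wells. HT-1080-IDH1KD cells, 750/well, had 48 h compound exposure at 37 °C.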
# KB-V1 MDR tox: kills drug-selected multidrug resistant KB-V1 cells; Potency, µM (doses to about 46.1 µM), actives largely listed as cytotoxic; KB-V1 MDR cells viability, CellTiter-Glo, 72 h; 400,000 tested, 3.4% active; note: % is set by controls: 0 for no effect and ±100 for the full control effect; nearly all actives have a fitted effect of over 60% in size
#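 Potencies derive from concentration-effect curves fitted to normalized luminescence (CellTiter-Glo) of KB-V1 cells treated for 72 h at 37 degrees C in phenol-red-free DMEM containing 10% FBS.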
# HT1080NT lethal: kills 2HG-producing HT-1080-NT fibrosarcoma cells; AID 686970; 360,000 tested, 1.6% active; HT-1080-NT fibrosarcoma viability, CellTiter-Glo ATP luminescence, 48 h; Potency, µM (series often up to 46.1 µM), inactives show at the top dose activity, negative = less viability, most hits filed as cytotoxic;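 note: NT is the 2HG producing partner of a matched IDH1 knockdown line; 0% = DMSO-treated cells and -100% = media-only wells without cells; nearly all actives have a fitted effect of over 55% in size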
#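 750 cells/well, RPMI + 5% FBS; 2 h settle, compound pin-transfer, 48 h at 37 degrees C. CellTiter-Glo 10 min RT, luminescence. Normalized to DMSO and media-only wells.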
# * hit, by the source's call; i = inactive; ? = inconclusive; · = not tested or not shown; [ ] = remark or other dose. Only some compounds are listed: those with a hit (about 7.9% of all), similar ones and a draw of the others. Calls come from the whole dose curve; as a rule, active = well fitted curve in the direction sought with a large enough effect; inconclusive = small, poorly fitted or top-dose-only effect, or another doubt; inactive = no such curve, though single readings can be large; an effect the other way counts as inactive or inconclusive. Potency is the fitted concentration of half-maximal effect.
SMILES,SW480 rereplic,KB-3-1 cytotox,MCF10A rerep,HT1080 IDH1KD tx,KB-V1 MDR tox,HT1080NT lethal
COc1ccc(OC)c(Nc2nc(N)nc(CCl)n2)c1,2.59µM*,i,29.1µM*,16.4µM*,?,?
N#C/C(=C\c1ccc(Sc2ccccc2)o1)c1nc2ccccc2[nH]1,5.2%,i,9.2%,-26.8%,i,-13.8%
CC(C)NC(=O)NC(=O)COc1ccc(Br)cc1Br,12.1%,i,23.1µM*,-9.3%,?,-3.7%
COc1ccc([C@H]2CN(c3ccc(OC)cc3)C(=O)[C@@H]2CC(=O)Nc2ccc(Br)cc2)cc1,·,?,·,-26.4%,16.4µM*,-4.5%
CC(=O)N1CCN(c2ccc(NS(=O)(=O)c3ccc4c(c3)CC(=O)N4)cc2)CC1,·,?,·,·,i,·
Cc1cccc(NC(=S)N/N=C/c2c[nH]c3ccccc23)c1,11.6µM*,11.6µM*,1.84µM*,16.4µM*,?,23.1µM*
CSc1ccc(CCNC(=O)c2csc3c2CCCCC3)cc1,·,i,·,·,i,·
OCCNc1nc2ccccc2nc1NCCO,-1.8%,i,2.1%,6.2%,i,4.6%
CCC(=NNC(=O)c1ccc2c(c1)nc(C)n2CC)c1cc(F)ccc1O,?,?,10.5%,?,2.31µM*,-6.4%
Cc1ccc(CNC(=O)c2ccc3c(c2)N(Cc2cccc(C)c2)C(=O)CS3)cc1,·,i,·,·,i,·
CCn1nc(C)c(CCN(C)C(=O)Nc2cccc(Cl)c2C)c1C,·,i,·,·,i,·
CCOC(=O)c1ccc(Nc2nc3ccccc3n3c(C)nnc23)cc1,·,i,·,·,i,·
Cc1cc(C)nc(NC(N)=NCCc2c[nH]c3ccccc23)n1,8.4%,?,9.1%,?,i,-13.0%
COc1ccccc1NC(=O)Cn1c(SCC(=O)NCc2ccccc2)nc2ccccc21,·,i,·,·,i,·
Cc1ccc2nc(-c3ccc(SCC(=O)Nc4nnc(C)s4)nc3)[nH]c2c1,?,i,18.4µM*,9.2µM*,i,20.6µM*
O=C(O)COc1ccc(/C=C/C(=O)c2ccc3ccccc3c2)cc1,14.5%,?,18.4µM*,?,i,?
CC(C)C[C@@H](CN1CCCC1CN1C(=S)NC[C@@H]1Cc1ccc(O)cc1)N1C[C@H](Cc2ccc(O)cc2)N(CC2CCCCC2)C1=S (some centres undefined),?,?,7.31µM*,?,?,18.4µM*
CC1(C)C(C=C(Cl)Cl)C1C(=O)N(Cc1ccccc1Cl)C1CCS(=O)(=O)C1 (centres undefined),0.5%,i,9.1%,-3.1%,14.6µM*,-1.0%
CSC1(SC2=NCCN2)SC2(NCCN2)S1,?,?,3.66µM*,?,?,-4.1%
CCNC(=O)C1(C)CCN(Cc2ccccc2-c2ccccc2)C1 (centres undefined),·,i,·,11.5%,i,21.8%
O=C(Cc1ccc(F)cc1)NO,·,·,·,20.4%,·,17.2%
CN(C)S(=O)(=O)c1ccc(Cl)c(NC(=O)CN2CCN(Cc3ccc4c(c3)OCO4)CC2)c1,3.5%,?,?,-2.7%,14.6µM*,0.0%
COc1cc(Cl)c(NC(=O)c2cc(CN3CCCC3)on2)c(OC)c1,·,i,·,·,i,·
CCc1nnc(NS(=O)(=O)c2ccc(NC(=O)c3ccc([N+](=O)[O-])s3)cc2)s1,·,i,·,-15.0%,i,?
CCOc1ccc(C(=O)OCC(=O)N(Cc2ccccc2)Cc2ccccc2)cc1OC,-3.3%,i,-1.3%,-9.0%,23.1µM*,-11.9%
SMILES,SW480 rereplic,KB-3-1 cytotox,MCF10A rerep,HT1080 IDH1KD tx,KB-V1 MDR tox,HT1080NT lethal
COc1ccc(N2C(N)=NC(N)=NC2(C)C)cc1,3.6%,?,?,8.2µM*,i,9.2µM*
Nc1ccc(C(=O)N2CCCC2)cc1,-2.9%,i,-1.5%,12.5%,i,8.4%
COc1cc(N/N=C(\C)c2ccc(O)c(C)c2)nc(-c2ccccc2)n1,?,i,?,?,i,20.6µM*
Cc1ccc(-n2c(C)cc(C(=O)CSc3n[nH]c(N)n3)c2C)cc1,-23.0%,20.6µM*,13.3%,?,i,0.6%
OC(c1cc(C(F)(F)F)nc2c(C(F)(F)F)cccc12)C1CCCCN1 (centres undefined),?,?,?,10.3µM*,?,13µM*
Cc1cc(OCC(=O)Nc2sc3c(c2C(N)=O)CCCC3)ccc1C(C)C,·,i,·,·,?,·
COc1ccc(OC)c(Nc2nc(C3CC3)nc3c2nnn3Cc2ccccc2)c1,-23.9%,i,-14.1%,10.2%,2.06µM*,7.8%
CCc1cccc(C)c1NC(=S)NCCc1c(C)[nH]c2ccc(C)cc12,?,?,10.3µM*,-19.9%,?,-12.3%
CCC(C)[C@H](N)c1nnc(SCc2ccc(Cl)c(Cl)c2)o1 (some centres undefined),·,i,·,·,?,·
NC(=O)c1cccc(-c2coc3c(C(=O)NC4CCCCC4)cccc23)c1,·,i,·,?,i,?
CCc1ccc(NC(=O)Cn2cnc3sc(C)c(S(=O)(=O)N4CCC(C)CC4)c3c2=O)cc1,·,i,·,·,i,·
O=S(=O)(c1ccc(NC(=S)N2CCCCC2CO)cc1)N1CCOCC1 (centres undefined),·,i,·,2.1%,?,3.5%
COc1cccc2cc(C(=O)C3=C(O)C(=O)N(CCN(C)C)C3c3ccc(F)cc3)oc12 (centres undefined),8.2µM*,i,5.8µM*,3.4%[9.24 µM],i,7.0%
CCOc1ccc(CNC(=O)C2CCN(S(=O)(=O)c3ccc4c(ccn4C)c3)CC2)cc1,·,i,·,·,i,·
O=C(NCCNc1ccc([N+](=O)[O-])cc1C(F)(F)F)c1cccc(F)c1,?,?,18.8%,-27.9%,18.4µM*,-15.8%
Cc1oc(-c2cccc(Cl)c2)nc1CN1CCCC(C(=O)NCc2ccc(F)cc2)C1 (centres undefined),·,i,·,·,i,·
Oc1ccc(/C=C/c2ccnc3ccccc23)cc1,18.5%,?,20.6µM*,?,i,?
COc1ccc(-n2c(SCCC#N)nnc2-c2cc(Cl)ccc2OC)cc1Cl,?,?,16.4µM*,29.1µM*,?,?
CC(C)CCSc1nc(N)c(C#N)cc1C#N,-1.2%,i,17.3%,-28.6%,20.6µM*,-20.6%
CCCCCCCCN1C(=O)[C@H](CC(=O)NCc2cccs2)C[C@@]2(C(=O)OC)CCCCC=C12,·,?,·,?,20.6µM*,?
COc1cccc(C(=O)SC2=NCCS2)c1,-0.4%,i,14.6µM*,?,i,-0.4%
CCOc1cc(C)c(C(C)C)cc1S(=O)(=O)n1ccnc1CC,·,i,·,·,i,·

# Screens from PubChem BioAssay.
